The subject of test [1] is Tyrosine-protein kinase ABL1 (Homo sapiens), P00519 [T315I]. The following applies: at 1 µM.
The test system of test [2] is Tyrosine-protein kinase ABL1 (Homo sapiens), P00519 [Y253F]. The following applies: at 0.1 µM.
Test [3] has the same test system. The following applies: at 1 µM.
The target of test [4] is Tyrosine-protein kinase ABL1 (Homo sapiens) (UniProt P00519). The following applies: at 0.1 µM.
Test [5] shares this target. The note with it: at 1 µM.
Test [6] has as its target ALK tyrosine kinase receptor (Homo sapiens) (UniProt Q9UM73). The following applies: at 0.1 µM.
Test [7] shares this target. The following applies: at 1 µM.
The target in test [8] is Tyrosine-protein kinase ABL2 (Homo sapiens) (UniProt P42684). The note with it: at 0.1 µM.
Test [9] has the same target. The note with it: at 1 µM.
The target in test [10] is Tyrosine-protein kinase receptor UFO (Homo sapiens) (UniProt P30530). The following applies: at 0.1 µM.
For test [11] the target is unchanged. The note with it: at 1 µM.
Test [12] addresses Tyrosine-protein kinase Blk (Homo sapiens) (UniProt P51451). The note with it: at 0.1 µM.
For test [13] the target is unchanged. The note with it: at 1 µM.
The target of test [14] is T1, Cytoplasmic tyrosine-protein kinase BMX (Homo sapiens) (UniProt P51813).
T1 sequence (whole entry): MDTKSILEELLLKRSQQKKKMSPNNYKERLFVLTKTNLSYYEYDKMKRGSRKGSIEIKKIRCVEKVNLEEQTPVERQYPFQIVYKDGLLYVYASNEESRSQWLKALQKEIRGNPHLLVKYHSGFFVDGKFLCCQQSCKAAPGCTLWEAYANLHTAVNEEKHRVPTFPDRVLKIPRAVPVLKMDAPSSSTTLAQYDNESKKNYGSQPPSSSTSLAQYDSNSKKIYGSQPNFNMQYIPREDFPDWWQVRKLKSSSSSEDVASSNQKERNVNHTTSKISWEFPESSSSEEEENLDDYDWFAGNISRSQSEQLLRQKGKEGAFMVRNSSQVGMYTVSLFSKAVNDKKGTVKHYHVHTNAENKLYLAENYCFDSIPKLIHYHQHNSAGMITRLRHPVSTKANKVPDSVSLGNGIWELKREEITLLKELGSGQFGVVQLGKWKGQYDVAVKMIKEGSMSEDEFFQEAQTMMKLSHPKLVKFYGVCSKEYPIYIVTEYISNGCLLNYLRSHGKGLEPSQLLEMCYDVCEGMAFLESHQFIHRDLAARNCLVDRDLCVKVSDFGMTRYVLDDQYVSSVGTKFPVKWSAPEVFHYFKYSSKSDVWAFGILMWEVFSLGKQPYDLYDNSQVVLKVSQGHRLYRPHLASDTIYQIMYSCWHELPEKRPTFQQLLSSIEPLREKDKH
The note with it: at 0.1 µM.

The target in test [15] is T1, Cytoplasmic tyrosine-protein kinase BMX (Homo sapiens). The note with it: at 1 µM.
Test [16] concerns the target Protein-tyrosine kinase 6 (Homo sapiens) (UniProt Q13882). The following applies: at 0.1 µM.
The target is the same in test [17]. The note with it: at 1 µM.
Test [18] addresses Tyrosine-protein kinase BTK (Homo sapiens) (UniProt Q06187). The following applies: at 0.1 µM.
Test [19] has the same target. The note with it: at 1 µM.
Test [20] has as its target Tyrosine-protein kinase CSK (Homo sapiens) (UniProt P41240). The note with it: at 0.1 µM.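 Also: value given is the averaged percent inhibition of CSK kinase activity, from the GSK PKIS kinase inhibitor set screening panel.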

Molecules are shown by their SMILES.

Experimental findings from ChEMBL document CHEMBL1961873, “Compounds: GSK PKIS; Assays: Nanosyn kinase panel” (2012) are described below.

Protein-tyrosine kinase 6 (Homo sapiens), sequence (Q13882 whole entry, looked up): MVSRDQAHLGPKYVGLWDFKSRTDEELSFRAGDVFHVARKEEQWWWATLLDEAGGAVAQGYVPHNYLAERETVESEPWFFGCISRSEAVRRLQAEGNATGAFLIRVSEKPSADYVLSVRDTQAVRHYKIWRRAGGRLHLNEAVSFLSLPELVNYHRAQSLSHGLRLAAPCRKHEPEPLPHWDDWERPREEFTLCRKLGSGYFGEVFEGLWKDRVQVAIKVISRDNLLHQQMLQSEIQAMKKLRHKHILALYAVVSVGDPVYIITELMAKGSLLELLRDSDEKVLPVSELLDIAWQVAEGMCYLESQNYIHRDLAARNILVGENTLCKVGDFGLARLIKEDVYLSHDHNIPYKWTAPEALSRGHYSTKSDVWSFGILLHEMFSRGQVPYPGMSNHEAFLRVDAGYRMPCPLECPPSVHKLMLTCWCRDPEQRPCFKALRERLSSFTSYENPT
Tyrosine-protein kinase ABL2 (Homo sapiens), sequence (P42684 whole entry): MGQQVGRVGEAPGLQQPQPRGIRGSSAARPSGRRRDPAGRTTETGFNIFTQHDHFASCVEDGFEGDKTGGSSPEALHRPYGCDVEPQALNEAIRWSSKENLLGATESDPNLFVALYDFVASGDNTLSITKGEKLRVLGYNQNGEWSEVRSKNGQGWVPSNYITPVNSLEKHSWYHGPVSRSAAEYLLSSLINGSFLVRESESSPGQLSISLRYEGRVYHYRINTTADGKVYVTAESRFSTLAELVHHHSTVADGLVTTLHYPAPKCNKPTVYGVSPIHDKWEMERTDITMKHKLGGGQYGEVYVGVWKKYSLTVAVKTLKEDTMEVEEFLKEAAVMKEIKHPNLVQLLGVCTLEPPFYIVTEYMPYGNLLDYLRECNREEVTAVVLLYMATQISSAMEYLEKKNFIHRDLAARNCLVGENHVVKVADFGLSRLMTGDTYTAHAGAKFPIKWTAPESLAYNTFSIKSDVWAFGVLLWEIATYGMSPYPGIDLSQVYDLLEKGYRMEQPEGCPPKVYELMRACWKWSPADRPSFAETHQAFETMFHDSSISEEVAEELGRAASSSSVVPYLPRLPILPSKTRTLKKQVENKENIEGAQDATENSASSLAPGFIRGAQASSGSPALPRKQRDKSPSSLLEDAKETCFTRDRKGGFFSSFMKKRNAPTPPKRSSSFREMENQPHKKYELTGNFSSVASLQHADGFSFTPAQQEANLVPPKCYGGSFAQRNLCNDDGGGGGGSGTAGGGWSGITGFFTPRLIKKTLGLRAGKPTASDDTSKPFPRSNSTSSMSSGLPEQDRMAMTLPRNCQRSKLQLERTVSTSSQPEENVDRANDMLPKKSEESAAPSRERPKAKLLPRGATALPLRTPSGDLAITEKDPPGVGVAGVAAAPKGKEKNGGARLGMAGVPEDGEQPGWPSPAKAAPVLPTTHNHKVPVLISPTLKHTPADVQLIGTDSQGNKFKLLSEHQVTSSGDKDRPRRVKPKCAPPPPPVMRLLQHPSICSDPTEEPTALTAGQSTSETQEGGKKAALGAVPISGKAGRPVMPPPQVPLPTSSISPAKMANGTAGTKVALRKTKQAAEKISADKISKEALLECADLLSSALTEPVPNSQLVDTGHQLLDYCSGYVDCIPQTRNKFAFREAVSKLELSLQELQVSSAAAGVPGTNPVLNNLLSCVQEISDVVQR
ALK tyrosine kinase receptor (Homo sapiens), sequence (Q9UM73 19-1620 limits assumed): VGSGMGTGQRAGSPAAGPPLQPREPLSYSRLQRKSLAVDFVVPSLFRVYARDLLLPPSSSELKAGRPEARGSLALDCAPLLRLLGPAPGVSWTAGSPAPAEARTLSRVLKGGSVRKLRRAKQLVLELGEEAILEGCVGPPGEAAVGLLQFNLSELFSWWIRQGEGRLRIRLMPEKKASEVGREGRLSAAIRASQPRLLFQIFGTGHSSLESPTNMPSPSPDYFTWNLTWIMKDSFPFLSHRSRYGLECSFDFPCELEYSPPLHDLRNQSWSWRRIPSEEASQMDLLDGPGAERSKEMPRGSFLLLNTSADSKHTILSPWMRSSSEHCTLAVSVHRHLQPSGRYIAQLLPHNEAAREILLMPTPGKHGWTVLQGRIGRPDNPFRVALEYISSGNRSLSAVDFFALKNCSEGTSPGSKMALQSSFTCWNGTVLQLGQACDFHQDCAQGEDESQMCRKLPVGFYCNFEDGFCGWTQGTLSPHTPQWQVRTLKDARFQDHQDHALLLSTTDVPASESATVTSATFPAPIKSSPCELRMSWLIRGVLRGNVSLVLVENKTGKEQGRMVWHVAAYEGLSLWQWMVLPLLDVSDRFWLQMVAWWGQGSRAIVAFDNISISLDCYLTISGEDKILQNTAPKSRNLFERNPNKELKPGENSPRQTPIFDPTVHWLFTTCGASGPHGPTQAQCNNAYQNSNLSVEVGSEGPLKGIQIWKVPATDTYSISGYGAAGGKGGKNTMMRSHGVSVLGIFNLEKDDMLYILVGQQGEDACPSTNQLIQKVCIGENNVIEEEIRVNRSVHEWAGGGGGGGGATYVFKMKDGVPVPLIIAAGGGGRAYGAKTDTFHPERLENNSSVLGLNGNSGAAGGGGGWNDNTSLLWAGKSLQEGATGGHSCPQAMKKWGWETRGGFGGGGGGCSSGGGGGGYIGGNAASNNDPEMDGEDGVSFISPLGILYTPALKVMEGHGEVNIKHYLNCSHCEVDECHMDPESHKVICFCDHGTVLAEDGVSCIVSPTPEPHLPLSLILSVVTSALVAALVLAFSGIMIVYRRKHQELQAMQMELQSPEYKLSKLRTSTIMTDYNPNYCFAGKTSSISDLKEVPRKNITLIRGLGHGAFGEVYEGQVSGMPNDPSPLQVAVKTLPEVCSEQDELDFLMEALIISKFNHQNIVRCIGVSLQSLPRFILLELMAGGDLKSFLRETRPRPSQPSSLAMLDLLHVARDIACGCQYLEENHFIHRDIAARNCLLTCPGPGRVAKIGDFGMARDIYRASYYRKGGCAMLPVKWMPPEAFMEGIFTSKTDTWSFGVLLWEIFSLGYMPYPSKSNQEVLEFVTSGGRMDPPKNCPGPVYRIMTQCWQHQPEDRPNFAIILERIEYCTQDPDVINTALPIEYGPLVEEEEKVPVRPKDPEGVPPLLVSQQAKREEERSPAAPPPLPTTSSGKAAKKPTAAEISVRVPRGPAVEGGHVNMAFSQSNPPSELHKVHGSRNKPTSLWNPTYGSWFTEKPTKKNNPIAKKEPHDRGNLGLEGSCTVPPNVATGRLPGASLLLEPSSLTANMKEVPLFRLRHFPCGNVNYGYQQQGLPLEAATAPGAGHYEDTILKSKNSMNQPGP
Tyrosine-protein kinase Blk (Homo sapiens), sequence (P51451 2-505 limits assumed): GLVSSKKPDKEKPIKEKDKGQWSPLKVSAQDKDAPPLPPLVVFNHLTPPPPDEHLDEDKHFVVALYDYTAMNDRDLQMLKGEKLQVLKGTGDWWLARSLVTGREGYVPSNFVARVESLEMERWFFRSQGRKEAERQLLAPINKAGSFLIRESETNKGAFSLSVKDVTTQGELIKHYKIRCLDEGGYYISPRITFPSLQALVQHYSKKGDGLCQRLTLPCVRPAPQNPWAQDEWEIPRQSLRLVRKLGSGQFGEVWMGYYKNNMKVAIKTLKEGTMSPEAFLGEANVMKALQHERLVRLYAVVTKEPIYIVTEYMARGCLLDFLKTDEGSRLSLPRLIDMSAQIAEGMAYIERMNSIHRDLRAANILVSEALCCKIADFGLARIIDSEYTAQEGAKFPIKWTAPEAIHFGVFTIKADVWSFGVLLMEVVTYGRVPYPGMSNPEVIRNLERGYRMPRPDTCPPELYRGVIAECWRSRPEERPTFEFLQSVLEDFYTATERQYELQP
Tyrosine-protein kinase BTK (Homo sapiens), sequence (Q06187 whole entry): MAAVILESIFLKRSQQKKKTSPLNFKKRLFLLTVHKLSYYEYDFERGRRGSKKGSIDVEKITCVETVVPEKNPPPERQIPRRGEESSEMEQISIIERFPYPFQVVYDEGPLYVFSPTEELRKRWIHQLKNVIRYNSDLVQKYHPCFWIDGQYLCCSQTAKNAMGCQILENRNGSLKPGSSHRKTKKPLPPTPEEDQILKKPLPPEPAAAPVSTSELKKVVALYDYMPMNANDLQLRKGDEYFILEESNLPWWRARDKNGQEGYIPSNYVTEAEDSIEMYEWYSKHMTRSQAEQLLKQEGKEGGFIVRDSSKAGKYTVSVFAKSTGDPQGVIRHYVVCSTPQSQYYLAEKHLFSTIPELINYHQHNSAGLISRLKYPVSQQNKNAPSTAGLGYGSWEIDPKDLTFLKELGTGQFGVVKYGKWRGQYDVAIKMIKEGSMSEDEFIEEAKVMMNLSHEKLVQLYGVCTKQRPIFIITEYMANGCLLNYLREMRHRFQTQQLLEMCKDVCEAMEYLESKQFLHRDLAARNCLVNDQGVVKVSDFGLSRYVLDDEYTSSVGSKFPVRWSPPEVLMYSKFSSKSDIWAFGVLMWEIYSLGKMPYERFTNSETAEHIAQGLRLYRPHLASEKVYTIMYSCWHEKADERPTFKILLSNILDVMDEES
Tyrosine-protein kinase CSK (Homo sapiens), sequence (P41240 2-450 limits assumed): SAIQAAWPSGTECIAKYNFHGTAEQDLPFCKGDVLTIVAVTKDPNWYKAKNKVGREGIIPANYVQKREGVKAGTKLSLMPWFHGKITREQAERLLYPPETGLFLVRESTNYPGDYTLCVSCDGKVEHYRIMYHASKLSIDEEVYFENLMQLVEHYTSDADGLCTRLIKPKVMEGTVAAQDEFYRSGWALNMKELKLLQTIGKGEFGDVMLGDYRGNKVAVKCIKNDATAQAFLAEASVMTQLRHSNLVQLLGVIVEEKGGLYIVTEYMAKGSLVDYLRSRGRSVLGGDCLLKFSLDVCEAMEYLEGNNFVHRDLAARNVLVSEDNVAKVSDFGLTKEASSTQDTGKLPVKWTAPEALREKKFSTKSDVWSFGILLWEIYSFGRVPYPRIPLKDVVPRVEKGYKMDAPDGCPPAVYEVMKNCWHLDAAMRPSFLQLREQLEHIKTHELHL

Broadly, the inhibition is the drop in the measured response relative to a control, in per cent. Turning to `O=C(Nc1ccc(Oc2ccc3[nH]c(NC(=O)c4ccccc4)nc3c2)cc1)Nc1cc(C(F)(F)F)ccc1F`, the inhibition came to 83% in [1]; 10.8% in [2]; 51.8% in test [3]; 16.2% in [4]; 62.3% in [5]; 3.09% in test [6]. Moreover, the inhibition in test [7] is 6.42%; in test [8], 25.1%; in [9], 65.9%; in test [10], -3.01%; in test [11], 19.2%; in [12], 2.56%. In addition, the inhibition in [13] stood at 4.59%; in [14], 1.13%; in [15] it was 2.54%; in test [16] it was 3.52%; in test [17] it was 8.39%; in test [18], 0.7%. Further, the figures for the inhibition in test [19] and in test [20] were 3.03% and 2.64%, respectively.
As for `Fc1ccc(-c2nc3n(c2-c2ccncc2)CCS3)cc1`, the inhibition in test [1] was 2.55%; in [2], 3.68%; in test [3], 5.02%; in [4], -1.35%; in [5] it was 3.25%; in test [6], -0.77%. In addition, the inhibition in test [7] is 0.29%; in test [8], 0.16%; in test [9], 4.56%; in [10], -7.95%; in test [11] it was -3.95%; in [13], -0.49%. Further, the inhibition in test [14] was 2.02%; in [15] it was 4.87%; in test [16] it was -1.54%; in test [17] it was 4.07%; in [18] it was -2.44%; in [19] it was -3.5%. The inhibition in test [20] is 7.37%.
For the molecule `COc1ccc(C2=C(N3CCc4ccccc43)C(=O)NC2=O)cc1`, the inhibition in test [1] amounted to 6.11%; in [2], 5.42%; in [3] it was 3.01%; in test [4], 5.83%; in test [5], 9.91%; in test [6] it was 1.29%. The inhibition is 5.62% in test [7]; 6.76% in test [8]; 12.3% in test [9]; -5.65% in test [10]; -4.91% in test [11]; 3.71% in test [12]. Also, the inhibition was 2.94% in [13]; -1.14% in [14]; 5.15% in [15]; 6% in test [16]; 5.72% in test [17]; 1.91% in [18]. Moreover, the results for the inhibition in test [19] and in [20] were 0.84% and 7.99%, respectively.
Regarding `CCN(CC)Cc1ccc(Nc2nccc(-c3cnn4ncccc34)n2)cc1`, the inhibition in [1] stood at 47.4%; in test [2] it was 8.38%; in test [3], 39.5%; in test [4], 6.1%; in [5] it was 29.5%; in test [6], 2.57%. The inhibition in [7] was 24.4%; in test [8] it was 1.47%; in test [9], 22.2%; in test [10], -3.64%; in test [11] it was 16.3%; in test [12], -0.3%. For the same molecule, the inhibition in test [13] is 1.7%; in test [14], 2.63%; in test [15], 10.8%; in [16], 3.93%; in [17], 15.7%; in test [18], -3.74%. Further, the inhibition in test [19] is -0.83%; in [20], 1.79%.
Regarding `COc1cc2ncn(-c3cc(OCc4cccs4)c(C(N)=O)s3)c2cc1OC`, the inhibition in [1] is 59.6%; in [2], 9.05%; in [3], 41.8%; in test [4] it was 3.87%; in [5] it was 42%; in test [6], -3.76%. Also, the inhibition is 6.72% in test [7]; 0.54% in [8]; 18.4% in test [9]; 3.68% in test [10]; 1.31% in [11]; 0.4% in [12]. Moreover, the inhibition is 18.6% in [13]; -4.41% in test [14]; 3.5% in test [15]; 2.12% in test [16]; 7.01% in test [17]; -2.66% in test [18]. Also, the figures for the inhibition in test [19] and in test [20] were -0.98% and 4.25%, respectively.
As to `Fc1ccc(-c2ncn(CCCN3CCOCC3)c2-c2ccncc2)cc1`, the inhibition in test [1] was -0.98%; in [2], -0.87%; in test [3] it was 0.03%; in [4], 1.14%; in [5], 0.89%; in test [6], 1.45%. The inhibition in [7] is -0.45%; in test [8] it was 1.71%; in [9], 5.07%; in test [10] it was -0.1%; in [11] it was 1.84%; in [12], -0.04%. Also, the inhibition in test [13] is 1.04%; in [14], 1.9%; in test [15], -0.36%; in [16] it was -4.64%; in test [17], -0.48%; in [18] it was -0.91%. The inhibition in test [19] is 2.71%; in test [20], -2.06%.
As for `O=C1NC(=O)C(c2cccc(Cl)c2)=C1Nc1ccc(Cl)c(C(=O)O)c1`, the inhibition is 4.06% in test [1]; 1.35% in test [2]; 3.2% in test [3]; 3.49% in test [4]; 5.5% in test [5]; 1.24% in test [6]. In addition, the inhibition is 3.05% in test [7]; 3.74% in test [8]; -0.4% in test [9]; -4.48% in test [10]; -3.02% in test [11]; 2.33% in test [12]. In addition, the inhibition in test [13] was 0.47%; in test [14], 8.42%; in test [15], 2.62%; in [16] it was 3.64%; in test [17], 5.12%; in [18] it was -0.87%. The inhibition in [19] came out at 0.33%; in [20], 1.29%.
With `CCc1ccc(Oc2nccc(-c3c(-c4ccc(F)cc4)ncn3C3CCNCC3)n2)cc1`, the inhibition in test [1] came out at 3.78%; in [2] it was 1.61%; in [3] it was 2.53%; in test [4] it was 5.79%; in test [5] it was 6.61%; in [6], 1.79%. The inhibition in test [7] was 2.02%; in test [8] it was 2.69%; in test [9], 5.01%; in test [10] it was -2.27%; in test [11], -3.44%; in test [12] it was 2.31%. Besides, the inhibition in test [13] is 4.68%; in [14] it was 5.07%; in test [15], 6.03%; in test [16] it was 2.72%; in [17] it was 2.5%; in test [18], -0.17%. For the same molecule, the values for the inhibition in test [19] and in test [20] were 0.53% and -0.21%, respectively.
